In the supplement of paper PMC10849652:
The full data set covers some 7,900 targets. This sample favours those with a hit. About 0.6% of all pairs of compound and target were hits.

Legend:
Experiment in all cases: log2 fold change, soluble protein after heating vs DMSO (PISA); higher = thermal stabilisation; K562 cells, 10 uM, 30 min; active = over 0.2 and 3.5 SD of the protein, either way, in both replicates (recomputed)
[1] = compound: CS(=O)(=O)c1ccc(-c2cnc(N)c(C(=O)Nc3ccccc3)n2)cc1
Outline: (§1)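 K562 cells at 2×10^6 cells/mL were treated with 10 μM compound for 30 min. Aliquots were heated for 3 min across 48°C-58°C, pooled, and extracted in PBS with 0.5% NP-40 at 4°C; soluble protein was the supernatant after 21,000xg for 90 min. Soluble protein was quantified by TMTpro 16plex LC-MS/MS with channel sums equalised, and reported as log2 fold change in thermal stability against DMSO controls, with values from duplicates.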

crizotinib = compound: C[C@@H](Oc1cc(-c2cnn(C3CCNCC3)c2)cnc1N)c1c(Cl)ccc(F)c1Cl [crizotinib]
Outline: as §1

[2] = compound: C[C@@H]1COCCN1C2=NC(=NC(=C2)C3(CC3)S(=O)(=O)C)C4=C5C=CNC5=CC=C4
Outline: as §1

[3] = compound: C[C@H](C1=CC=C(C=C1)C(=O)NC2=C3C=CNC3=NC=C2)N
Outline: as §1

duvelisib = compound: C[C@H](Nc1ncnc2nc[nH]c12)c1cc2cccc(Cl)c2c(=O)n1-c1ccccc1 [duvelisib]
Outline: as §1

gandotinib = compound: Cc1cc(Nc2cc(CN3CCOCC3)c3nc(C)c(Cc4ccc(Cl)cc4F)n3n2)n[nH]1 [gandotinib]
Outline: as §1

tozasertib = compound: Cc1cc(Nc2cc(N3CCN(C)CC3)nc(Sc3ccc(NC(=O)C4CC4)cc3)n2)n[nH]1 [tozasertib]
Outline: as §1

[4] = compound: Cc1cc(SCc2sc(-c3ccc(C(F)(F)F)cc3)nc2C)ccc1OCC(=O)O
Outline: as §1

doramapimod = compound: Cc1ccc(-n2nc(C(C)(C)C)cc2NC(=O)Nc2ccc(OCCN3CCOCC3)c3ccccc23)cc1 [doramapimod]
Outline: as §1

ispinesib = compound: Cc1ccc(C(=O)N(CCCN)[C@@H](c2nc3cc(Cl)ccc3c(=O)n2Cc2ccccc2)C(C)C)cc1 [ispinesib]
Outline: as §1

bafetinib = compound: Cc1ccc(NC(=O)c2ccc(CN3CC[C@H](N(C)C)C3)c(C(F)(F)F)c2)cc1Nc1nccc(-c2cncnc2)n1 [bafetinib]
Outline: as §1

[5] = compound: Cc1cccc(CC(=O)N2CCc3c2ccc(-c2cn(C)c4ncnc(N)c24)c3F)n1
Outline: as §1

nilotinib = compound: Cc1cn(-c2cc(NC(=O)c3ccc(C)c(Nc4nccc(-c5cccnc5)n4)c3)cc(C(F)(F)F)c2)cn1 [nilotinib]
Outline: as §1

[6] = compound: Cc1nc(Nc2n[nH]c3c2CN(C(=O)N[C@H](CN(C)C)c2ccccc2)C3(C)C)c2sccc2n1
Outline: as §1

dasatinib = compound: Cc1nc(Nc2ncc(C(=O)Nc3c(C)cccc3Cl)s2)cc(N2CCN(CCO)CC2)n1 [dasatinib]
Outline: as §1

[7] = compound: Cc1ncc(-c2ccnc(Nc3ccc(S(C)(=O)=O)cc3)n2)n1C(C)C
Outline: as §1

[8] = compound: Cn1cc(-c2ccc3c(c2)CCN3C(=O)Cc2cccc(C(F)(F)F)c2)c2c(N)ncnc21
Outline: as §1

[9] = compound: Cn1cc(-c2ccc3nnc(C(F)(F)c4ccc5ncccc5c4)n3n2)cn1
Outline: as §1

tipifarnib = compound: Cn1cncc1[C@@](N)(c1ccc(Cl)cc1)c1ccc2c(c1)c(-c1cccc(Cl)c1)cc(=O)n2C [tipifarnib]
Outline: as §1

mubritinib = compound: FC(F)(F)c1ccc(/C=C/c2nc(COc3ccc(CCCCn4ccnn4)cc3)co2)cc1 [mubritinib]
Outline: as §1

Measured: log2 fold change

GLA (UniProt P06280)
inactive: [1] -0.033 | crizotinib -0.205 | [2] -0.019 | [3] 0.018 | duvelisib -0.027 | gandotinib -0.066 | tozasertib -0.03 | [4] 0.034 | doramapimod -0.036 | ispinesib -0.148 | [5] -0.051 | nilotinib 0.021 | [6] -0.007 | dasatinib -0.039 | [7] -0.04 | [8] 0.005 | [9] 0.03 | tipifarnib 0.064 | mubritinib 0.035
active: bafetinib -0.529

GIGYF2 (UniProt Q6Y7W6)
Chain of UniProt Q6Y7W6 (Q6Y7W6 whole entry, looked up): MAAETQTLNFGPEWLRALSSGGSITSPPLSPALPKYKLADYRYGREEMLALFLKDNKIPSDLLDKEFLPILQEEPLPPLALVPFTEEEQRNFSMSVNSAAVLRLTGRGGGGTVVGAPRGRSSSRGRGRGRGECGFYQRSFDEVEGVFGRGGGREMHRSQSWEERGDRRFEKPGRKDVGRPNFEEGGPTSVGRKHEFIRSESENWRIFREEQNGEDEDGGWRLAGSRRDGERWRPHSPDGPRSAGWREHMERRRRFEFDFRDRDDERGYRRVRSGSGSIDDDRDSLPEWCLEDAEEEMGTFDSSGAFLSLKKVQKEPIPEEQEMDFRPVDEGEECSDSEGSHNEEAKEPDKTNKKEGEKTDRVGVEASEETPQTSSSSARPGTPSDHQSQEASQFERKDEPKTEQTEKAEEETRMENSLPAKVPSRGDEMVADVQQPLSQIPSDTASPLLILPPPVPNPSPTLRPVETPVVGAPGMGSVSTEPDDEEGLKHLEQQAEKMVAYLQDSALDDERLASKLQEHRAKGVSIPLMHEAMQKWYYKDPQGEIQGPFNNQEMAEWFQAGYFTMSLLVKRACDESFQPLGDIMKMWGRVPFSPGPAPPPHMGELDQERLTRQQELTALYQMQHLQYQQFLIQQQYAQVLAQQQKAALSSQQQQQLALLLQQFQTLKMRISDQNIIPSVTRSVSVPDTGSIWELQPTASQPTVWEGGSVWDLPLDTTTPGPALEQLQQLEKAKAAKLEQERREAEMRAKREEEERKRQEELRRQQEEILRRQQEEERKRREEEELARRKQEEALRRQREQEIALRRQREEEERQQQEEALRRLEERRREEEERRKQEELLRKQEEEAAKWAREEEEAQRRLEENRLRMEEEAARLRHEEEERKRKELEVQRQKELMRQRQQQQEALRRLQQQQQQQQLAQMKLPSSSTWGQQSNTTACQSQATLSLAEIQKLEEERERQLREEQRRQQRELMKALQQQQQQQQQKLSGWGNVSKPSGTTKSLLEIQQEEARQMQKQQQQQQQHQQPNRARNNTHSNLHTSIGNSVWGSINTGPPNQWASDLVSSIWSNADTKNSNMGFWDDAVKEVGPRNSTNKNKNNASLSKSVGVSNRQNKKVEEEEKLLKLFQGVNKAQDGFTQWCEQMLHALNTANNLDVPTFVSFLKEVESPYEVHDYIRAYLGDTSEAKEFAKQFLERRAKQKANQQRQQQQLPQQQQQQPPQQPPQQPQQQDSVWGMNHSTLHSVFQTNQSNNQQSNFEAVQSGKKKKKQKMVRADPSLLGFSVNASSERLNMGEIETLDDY
inactive: [1] 0.005 | crizotinib -0.084 | [2] 0.083 | [3] 0 | duvelisib 0.006 | gandotinib -0.03 | tozasertib -0.012 | [4] 0.114 | doramapimod -0.028 | ispinesib -0.179 | bafetinib -0.076 | [5] 0.045 | nilotinib -0.161 | [6] -0.105 | dasatinib -0.22 | [7] -0.023 | [8] 0.054 | [9] -0.025 | tipifarnib -0.119 | mubritinib -0.03

GNPAT (UniProt O15228)
inactive: [1] 0.029 | crizotinib -0.071 | [2] 0.087 | [3] -0.088 | duvelisib 0.021 | gandotinib -0.076 | tozasertib -0.002 | [4] 0.06 | doramapimod 0.034 | ispinesib -0.006 | bafetinib -0.129 | [5] 0.045 | nilotinib -0.011 | [6] -0.008 | dasatinib 0.014 | [7] -0.028 | [8] 0.059 | [9] 0.005 | tipifarnib 0.031 | mubritinib 0.005

GLUD1 (UniProt P00367)
Chain of UniProt P00367 (P00367 whole entry, looked up): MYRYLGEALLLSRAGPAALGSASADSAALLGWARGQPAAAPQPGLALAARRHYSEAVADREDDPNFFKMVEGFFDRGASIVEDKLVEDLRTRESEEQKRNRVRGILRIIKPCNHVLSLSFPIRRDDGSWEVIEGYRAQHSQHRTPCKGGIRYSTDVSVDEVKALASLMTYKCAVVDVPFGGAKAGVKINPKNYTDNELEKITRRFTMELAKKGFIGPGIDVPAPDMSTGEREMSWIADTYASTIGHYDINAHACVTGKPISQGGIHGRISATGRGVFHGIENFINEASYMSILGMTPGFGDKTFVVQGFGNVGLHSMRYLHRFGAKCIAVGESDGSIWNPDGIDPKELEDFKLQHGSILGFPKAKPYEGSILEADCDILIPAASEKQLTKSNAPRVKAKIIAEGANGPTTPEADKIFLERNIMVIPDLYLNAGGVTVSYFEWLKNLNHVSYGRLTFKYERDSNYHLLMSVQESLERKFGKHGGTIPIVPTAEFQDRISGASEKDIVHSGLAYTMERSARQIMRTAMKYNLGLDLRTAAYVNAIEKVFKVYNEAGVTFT
inactive: [1] 0.16 | crizotinib -0.016 | [2] 0.058 | [3] 0.005 | duvelisib 0.006 | gandotinib 0.141 | tozasertib -0.071 | [4] -0.057 | doramapimod 0.048 | ispinesib -0.048 | bafetinib 0.25 | [5] 0.012 | dasatinib 0.056 | [7] -0.015 | [8] 0.173 | [9] 0.04 | tipifarnib 0.068 | mubritinib 0.046
active: nilotinib 0.382 | [6] 0.266

GHDC (UniProt Q8N2G8)
Chain of UniProt Q8N2G8 (Q8N2G8 whole entry, looked up): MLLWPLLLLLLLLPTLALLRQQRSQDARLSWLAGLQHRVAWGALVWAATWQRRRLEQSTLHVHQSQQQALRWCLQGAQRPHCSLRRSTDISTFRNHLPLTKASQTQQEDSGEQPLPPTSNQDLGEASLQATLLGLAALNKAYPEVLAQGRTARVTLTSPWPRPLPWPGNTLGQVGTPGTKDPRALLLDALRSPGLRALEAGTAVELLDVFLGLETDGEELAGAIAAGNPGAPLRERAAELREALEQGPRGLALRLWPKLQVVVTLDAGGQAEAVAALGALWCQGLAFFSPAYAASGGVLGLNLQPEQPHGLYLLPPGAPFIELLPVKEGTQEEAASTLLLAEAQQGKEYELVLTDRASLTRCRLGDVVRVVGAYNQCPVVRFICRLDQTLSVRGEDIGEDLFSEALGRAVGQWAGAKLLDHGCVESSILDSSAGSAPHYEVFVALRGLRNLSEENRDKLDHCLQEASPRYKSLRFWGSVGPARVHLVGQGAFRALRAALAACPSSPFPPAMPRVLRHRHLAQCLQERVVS
inactive: [1] 0.041 | crizotinib -0.02 | [2] 0.021 | [3] -0.074 | duvelisib 0.043 | gandotinib 0.002 | tozasertib -0.01 | [4] -0.039 | doramapimod -0.041 | ispinesib -0.132 | bafetinib -0.165 | [5] 0.018 | nilotinib 0.036 | [6] -0.001 | dasatinib 0.027 | [7] -0.011 | [8] 0.045 | [9] 0.012 | tipifarnib 0.146 | mubritinib 0.01

GLS (UniProt O94925)
Chain of UniProt O94925 (O94925 whole entry, looked up): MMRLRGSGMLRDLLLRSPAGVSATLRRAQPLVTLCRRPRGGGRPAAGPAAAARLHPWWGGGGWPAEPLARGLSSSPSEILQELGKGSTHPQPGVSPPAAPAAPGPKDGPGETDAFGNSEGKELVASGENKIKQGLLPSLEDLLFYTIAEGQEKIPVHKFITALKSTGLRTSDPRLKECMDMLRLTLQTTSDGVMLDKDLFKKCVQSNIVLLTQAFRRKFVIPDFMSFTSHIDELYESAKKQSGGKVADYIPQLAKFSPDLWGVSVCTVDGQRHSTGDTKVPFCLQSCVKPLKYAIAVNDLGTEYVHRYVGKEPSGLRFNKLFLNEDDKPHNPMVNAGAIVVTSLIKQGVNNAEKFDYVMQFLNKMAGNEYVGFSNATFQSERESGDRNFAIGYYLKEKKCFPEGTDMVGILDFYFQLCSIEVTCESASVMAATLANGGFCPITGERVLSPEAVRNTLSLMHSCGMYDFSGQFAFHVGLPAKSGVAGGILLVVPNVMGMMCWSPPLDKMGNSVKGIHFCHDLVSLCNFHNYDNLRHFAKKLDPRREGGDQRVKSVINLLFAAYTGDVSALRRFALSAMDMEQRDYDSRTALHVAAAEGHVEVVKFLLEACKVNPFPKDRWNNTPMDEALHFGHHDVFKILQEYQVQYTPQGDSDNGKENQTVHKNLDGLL
inactive: [1] 0.033 | crizotinib 0.05 | [2] 0.209 | [3] -0.049 | duvelisib 0.053 | gandotinib -0.17 | tozasertib 0.012 | [4] 0.054 | doramapimod -0.105 | ispinesib 0.118 | bafetinib -0.021 | [5] 0.025 | nilotinib -0.095 | [6] -0.069 | dasatinib -0.154 | [7] 0.009 | [8] -0.081 | [9] 0.003 | tipifarnib -0.071 | mubritinib -0.285

GLRX3 (UniProt O76003)
Chain of UniProt O76003 (O76003 whole entry, looked up): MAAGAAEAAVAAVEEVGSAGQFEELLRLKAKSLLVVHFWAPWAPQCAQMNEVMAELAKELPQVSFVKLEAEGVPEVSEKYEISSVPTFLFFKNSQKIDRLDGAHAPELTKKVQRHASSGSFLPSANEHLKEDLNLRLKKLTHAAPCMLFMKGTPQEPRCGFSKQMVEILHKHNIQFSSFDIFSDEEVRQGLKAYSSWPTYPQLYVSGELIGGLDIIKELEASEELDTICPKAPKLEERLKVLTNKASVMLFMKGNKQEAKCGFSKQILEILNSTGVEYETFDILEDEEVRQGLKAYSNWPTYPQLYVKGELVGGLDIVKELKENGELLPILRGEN
inactive: [1] 0.03 | crizotinib 0.098 | [2] 0.06 | [3] -0.068 | duvelisib 0.043 | gandotinib -0.094 | tozasertib 0.077 | [4] 0.041 | doramapimod -0.075 | ispinesib 0.068 | bafetinib -0.04 | [5] 0.025 | nilotinib -0.048 | [6] -0.022 | dasatinib -0.054 | [7] 0.015 | [8] -0.015 | [9] -0.014 | tipifarnib -0.082 | mubritinib -0.004

GLUD2 (UniProt P49448)
inactive: [1] 0.102 | crizotinib 0.003 | [2] 0.011 | [3] -0.062 | duvelisib 0.191 | gandotinib 0.064 | tozasertib -0.095 | [4] 0.016 | doramapimod 0.041 | ispinesib 0 | bafetinib 0.234 | [5] 0.02 | [6] 0.21 | dasatinib -0.021 | [7] -0.031 | [9] -0.028 | tipifarnib 0.079 | mubritinib 0.041
active: nilotinib 0.478 | [8] 0.265

GAPVD1 isoform 6 (UniProt Q14C86)
inactive: [1] -0.012 | crizotinib -0.145 | [2] 0.017 | [3] 0.075 | duvelisib -0.058 | gandotinib -0.081 | tozasertib 0.061 | [4] 0.147 | doramapimod 0.038 | ispinesib -0.133 | bafetinib 0.023 | [5] 0.072 | nilotinib -0.09 | [6] -0.092 | dasatinib -0.15 | [7] -0.017 | [8] -0.043 | [9] -0.016 | tipifarnib -0.135 | mubritinib 0.028

FKBP4 (UniProt Q02790)
Chain of UniProt Q02790 (Q02790 whole entry, looked up): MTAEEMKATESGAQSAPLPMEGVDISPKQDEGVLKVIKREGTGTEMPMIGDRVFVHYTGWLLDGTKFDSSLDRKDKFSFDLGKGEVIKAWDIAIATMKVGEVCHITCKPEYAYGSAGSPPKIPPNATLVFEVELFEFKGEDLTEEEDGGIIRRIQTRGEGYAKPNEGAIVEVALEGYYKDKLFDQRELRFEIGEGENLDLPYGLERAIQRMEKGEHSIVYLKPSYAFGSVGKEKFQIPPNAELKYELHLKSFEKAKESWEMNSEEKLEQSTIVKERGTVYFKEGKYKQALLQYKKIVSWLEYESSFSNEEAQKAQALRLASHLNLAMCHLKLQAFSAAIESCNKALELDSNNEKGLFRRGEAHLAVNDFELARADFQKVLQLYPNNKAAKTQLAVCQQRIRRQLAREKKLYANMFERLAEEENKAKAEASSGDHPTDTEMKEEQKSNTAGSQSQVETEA
inactive: [1] 0.013 | crizotinib -0.008 | [2] 0.042 | [3] -0.068 | duvelisib 0.019 | gandotinib -0.105 | tozasertib -0.005 | [4] 0.077 | doramapimod -0.052 | ispinesib -0.017 | bafetinib -0.014 | [5] 0.017 | nilotinib -0.05 | [6] -0.011 | dasatinib -0.114 | [7] 0.024 | [8] 0.033 | [9] -0.002 | tipifarnib -0.092 | mubritinib 0.012

FKBP3 (UniProt Q00688)
Chain of UniProt Q00688 (Q00688 whole entry, looked up): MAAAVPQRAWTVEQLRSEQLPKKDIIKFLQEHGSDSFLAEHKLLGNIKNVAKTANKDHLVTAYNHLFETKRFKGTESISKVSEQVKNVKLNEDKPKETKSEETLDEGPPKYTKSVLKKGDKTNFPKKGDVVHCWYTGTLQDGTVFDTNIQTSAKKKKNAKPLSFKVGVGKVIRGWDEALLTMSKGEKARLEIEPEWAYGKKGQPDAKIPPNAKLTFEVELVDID
inactive: [1] -0.02 | crizotinib 0.017 | [2] 0.074 | [3] -0.076 | duvelisib 0.016 | gandotinib -0.024 | tozasertib 0.004 | [4] -0.006 | doramapimod 0 | ispinesib 0.019 | bafetinib 0.014 | [5] -0.03 | nilotinib 0.028 | [6] 0.041 | dasatinib -0.003 | [7] 0.029 | [8] -0.006 | [9] 0.021 | tipifarnib -0.01 | mubritinib 0.017

GSR (UniProt P00390)
inactive: [1] 0.009 | crizotinib 0.046 | [2] 0.029 | [3] -0.085 | duvelisib 0.014 | gandotinib 0.002 | tozasertib -0.011 | [4] -0.02 | doramapimod -0.047 | ispinesib -0.003 | bafetinib -0.031 | [5] 0 | nilotinib -0.025 | [6] 0.02 | dasatinib 0.02 | [7] 0 | [8] 0.002 | [9] 0.022 | tipifarnib -0.058 | mubritinib 0.024

HDAC7 isoform 5 (UniProt Q8WUI4)
active: [3] -0.281 | [6] -0.378
inactive: [1] -0.027 | crizotinib -0.013 | [2] 0.016 | duvelisib 0.008 | gandotinib 0.011 | tozasertib -0.03 | [4] 0.028 | doramapimod -0.018 | ispinesib 0.185 | bafetinib -0.023 | [5] 0.033 | nilotinib 0.024 | dasatinib -0.134 | [7] -0.161 | [8] 0.026 | [9] -0.021 | tipifarnib 0.093 | mubritinib -0.006

GNAI3 (UniProt P08754)
inactive: [1] 0.121 | crizotinib 0.103 | [2] -0.122 | [3] 0.003 | duvelisib 0.002 | gandotinib 0.039 | tozasertib -0.023 | [4] -0.014 | doramapimod 0.036 | ispinesib -0.008 | bafetinib 0.066 | [5] 0.033 | nilotinib 0.185 | [6] 0.008 | dasatinib 0.086 | [7] -0.004 | [8] -0.017 | [9] 0.018 | tipifarnib -0.008 | mubritinib -0.032

GCC2 (UniProt Q8IWJ2)
inactive: [1] 0.04 | crizotinib -0.01 | [2] -0.104 | [3] 0.246 | duvelisib -0.007 | gandotinib 0.081 | tozasertib 0.113 | [4] 0.048 | doramapimod 0.136 | ispinesib -0.173 | bafetinib 0.033 | [5] -0.045 | nilotinib -0.14 | [6] -0.071 | dasatinib -0.011 | [7] 0.119 | [8] -0.032 | [9] 0.02 | tipifarnib 0.051 | mubritinib -0.088

HMGCR isoform 3 (UniProt P04035)
Chain of UniProt P04035 (P04035 whole entry, looked up): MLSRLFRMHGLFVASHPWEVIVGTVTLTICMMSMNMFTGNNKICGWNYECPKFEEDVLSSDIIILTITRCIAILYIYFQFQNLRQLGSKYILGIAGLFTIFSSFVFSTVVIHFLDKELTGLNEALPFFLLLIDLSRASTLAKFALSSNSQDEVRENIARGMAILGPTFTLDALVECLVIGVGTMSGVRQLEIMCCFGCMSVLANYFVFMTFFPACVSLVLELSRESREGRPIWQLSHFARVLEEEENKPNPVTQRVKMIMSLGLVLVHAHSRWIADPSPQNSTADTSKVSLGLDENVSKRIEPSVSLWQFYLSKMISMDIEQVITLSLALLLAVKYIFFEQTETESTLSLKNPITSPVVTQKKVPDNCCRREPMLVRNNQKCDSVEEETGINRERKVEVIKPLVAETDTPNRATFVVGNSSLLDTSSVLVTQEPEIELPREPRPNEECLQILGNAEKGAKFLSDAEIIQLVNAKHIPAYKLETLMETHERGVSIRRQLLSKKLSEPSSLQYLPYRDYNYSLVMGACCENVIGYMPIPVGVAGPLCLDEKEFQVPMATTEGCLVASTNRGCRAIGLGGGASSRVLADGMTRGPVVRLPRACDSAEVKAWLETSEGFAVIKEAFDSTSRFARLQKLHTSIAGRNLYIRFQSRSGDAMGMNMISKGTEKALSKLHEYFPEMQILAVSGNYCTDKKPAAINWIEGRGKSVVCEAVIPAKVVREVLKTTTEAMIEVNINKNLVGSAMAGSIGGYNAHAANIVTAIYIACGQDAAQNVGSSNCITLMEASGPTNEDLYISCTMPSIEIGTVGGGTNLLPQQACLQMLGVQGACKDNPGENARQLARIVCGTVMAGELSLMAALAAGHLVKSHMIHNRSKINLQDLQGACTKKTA
inactive: [1] -0.259 | crizotinib 0.071 | [2] -0.234 | [3] -0.004 | duvelisib 0.003 | gandotinib 0.092 | tozasertib -0.088 | [4] -0.065 | doramapimod 0.025 | ispinesib 0.111 | bafetinib 0.008 | [5] 0.016 | nilotinib -0.241 | [6] 0.015 | dasatinib -0.027 | [7] -0.087 | [8] -0.023 | [9] -0.062 | tipifarnib -0.021 | mubritinib 0.1
